HCV inh: blocks hepatitis C virus | AID 651820 | Huh7.5.1 HCVcc-Cre infection, luciferase reporter, 44 h | 340,000 tested, 3.4% active | Potency, µM (doses to about 41.8 µM), for the others: at the top dose activity change, negative = inhibition, most hits filed as inhibitors; further: potency means the concentration at half of the fitted maximal effect
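Infectious HCVcc-Cre (~0.5 moi) was added to cells just after compound, with cells seeded 4 h earlier at 1,000 per well. Luciferase activity after 44 h culture reported infection; substrate was incubated 15 min at room temperature before reading.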
AmpC detergent: blocks E. coli AmpC beta-lactamase in detergent assay; P00811; AmpC hydrolysis of nitrocefin, absorbance 480 nm, 0.01% Triton; Potency, µM (top dose mostly 114 µM), for the others: at the top dose activity change, negative = inhibition, most hits filed as inhibitors; 370,000 tested, 0.041% active; AID 485294;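 further: potency means the concentration at half of the fitted maximal effect; 0% = no-compound wells and -100% = no-enzyme wells; nearly all actives have a fitted effect of over 25% in size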
Target sequence (P00811 whole entry, looked up): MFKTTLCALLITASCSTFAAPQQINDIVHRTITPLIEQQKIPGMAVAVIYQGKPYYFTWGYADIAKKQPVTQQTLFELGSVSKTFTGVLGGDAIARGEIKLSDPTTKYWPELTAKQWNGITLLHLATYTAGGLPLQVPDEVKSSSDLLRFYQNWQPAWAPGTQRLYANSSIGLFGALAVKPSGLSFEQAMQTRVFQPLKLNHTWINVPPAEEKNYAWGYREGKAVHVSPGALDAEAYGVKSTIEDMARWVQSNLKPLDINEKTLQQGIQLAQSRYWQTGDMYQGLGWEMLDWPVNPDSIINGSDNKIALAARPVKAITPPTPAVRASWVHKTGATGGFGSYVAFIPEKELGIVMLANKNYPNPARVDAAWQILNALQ
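AmpC (5.3 nM in the dispensed reagent) in 20 mM phosphate pH 7.0 with 0.01% (detergent screen) or 0.0001% Triton X-100 was preincubated with compounds for 15 min at room temperature. Nitrocefin was then added from an 800 uM solution, and hydrolysis was followed at 480 nm.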
AmpC no deterg: blocks E. coli AmpC beta-lactamase in detergent-free assay; AID 485341; 330,000 tested, 0.52% active; Potency, µM (highest dose often 57.1 µM), for inactives: top-dose activity change, negative = inhibition, usual class: inhibitors; AmpC nitrocefin hydrolysis, absorbance 480 nm, 0.0001% Triton;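 further: potency means the concentration at half of the fitted maximal effect; plate controls were no compound for no effect and no enzyme for full effect; nearly all actives have a fitted effect of over 20% in size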
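20 mM phosphate pH 7.0 + 0.01% (detergent screen) or 0.0001% Triton X-100; 5.3 nM AmpC reagent; cpd preinc 15 min RT; nitrocefin (800 uM stock) to start; A480 q20 s × 4 min; Activity was normalised to no-enzyme and no-compound control wells.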
FMDV antiviral: foot and mouth disease virus antiviral activity. FMDV antiviral cell-based qHTS. Potency, µM (series often up to 57.9 µM), without a hit: at the highest dose activity change, negative = inhibition, actives largely listed as inhibitors. 410,000 tested, 1.2% active; calls by dose curve; tested in HEK293T cells; further: read-out not given here; potency means the concentration at half of the fitted maximal effect; nearly all actives have a fitted effect of over 45% in size
HCMV antiviral: human cytomegalovirus inhibition | 410,000 tested, 4.5% active | activity change, negative = inhibition, % at 57.5 µM | HFF cells, HCMV-luciferase reporter, 72 h; active compounds read low; in the data active means activity change below about -60%; inconclusive means no clear call, values can overlap the other calls; inactive means above about -39%
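Two-dose cell screen: HFF monolayers treated with compounds and infected with luciferase-expressing HCMV at 1 PFU/cell, 72 h at 37C, then lysed for luciferase measurement.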
Starred values were filed as active, the others as inactive; ? = inconclusive; / = no result shown; [ ] = dose if it differs, or a comment. The list is not random: actives were taken first. Their share in the collection is about 7.3%. Unless noted, the call rests on the fitted dose curve; in most records, active means well fitted curve in the direction sought with a large enough effect; inconclusive means small, poorly fitted or top-dose-only effect, or another doubt; inactive means no such curve, though single readings can be large; an effect the other way counts as inactive or inconclusive. Unless noted, on the % scale 0 is the no-effect control and ±100 the full control effect.

SMILES	HCV inh	AmpC detergent	AmpC no deterg	FMDV antiviral	HCMV antiviral
O=C(Nc1cccnc1)c1c(F)cccc1F	-15%	-5%	-7%	25%	-104*
Cc1ccc(Nc2nc(NCC3CC3)nc3ccsc23)c(C)c1	/	/	/	?	-82*
COc1cccc(NC(=O)Cc2ccccc2)c1	-30%	?	-11%	52%	-2
Cc1cccc(NC2=NC(C)(C)N=C(N)N2)c1	?	-5%	-18%	-19%	-98*
COc1cc(C=C(C(C)=O)C(C)=O)ccc1O	5%	3%	-18%	?	16
COc1ccc(N2CC(NC(=O)COc3cccc(C)c3)CC2=O)cc1OC (stereo unspecified)	/	2%	/	0%	2
Cc1ccc(-c2nc(S(=O)(=O)c3ccc(C)cc3)c(SCC(=O)Nc3ccc(F)cc3)o2)cc1	/	7%	/	-16%	-2
CCc1nc(N)c(C#N)c(-c2ccccc2OC)c1C	-1%	-3%	-27%	?	-3
Cc1ccc(SCC(=O)Nc2ccc(-c3nnc(-c4ccco4)o3)cc2)cc1	11µM*	-8%	4%	16%	32
CCOC(=O)c1cnc(SCc2nc(N)nc(Nc3ccccc3)n2)nc1N	?	-15%	-11%	?	-82*
COc1ccc(-n2c(-c3ccc(Br)cc3)c[n+]3c2CCc2ccccc2-3)cc1	?	-7%	18%	?	-100*
CCOC(=O)N1CCN(S(=O)(=O)c2ccc(OC)c(Br)c2)CC1	-7%	?	47%	-14%	20
COc1cccc(-c2nc(SCC(=O)Nc3ccc4c(c3)OCCO4)c(-c3ccc(C)cc3)[nH]2)c1	/	-3%	/	-14%	-27
Cc1ccc(-n2nc3ccc(NC(=O)c4cc5ccccc5o4)cc3n2)cc1	/	5%	/	28%	45
Cc1ccc(C)c(CN2C(=O)c3ccccc3S(=O)c3ccc(C(=O)NCCCN4CCCC4)cc32)c1 (stereo unspecified)	7.1µM*	?	174%	-5%	?
CC(C)N1CCc2c(sc(NC(=O)C3CCCCC3)c2C(N)=O)C1	?	5%	-15%	?	-79*
COc1ccc2[nH]c3c(N4CCc5ccccc5C4)ncnc3c2c1	?	5%	0%	25µM*	-88*
CCOC(=O)c1c(NC(=O)CN2CCCCC2)sc2c1CCC(C=O)=C2Cl	2.2µM*	-5%	-12%	?	14
COc1cccc(-n2nc(C(N)=O)c(O)cc2=O)c1	11%	0%	-21%	12%	-7
Cc1ccc(CNC(=O)C2CCCN(c3nn4cc(-c5ccc(C)cc5)nc4s3)C2)cc1 (stereo unspecified)	/	18%	/	8%	0
COc1ccc(-c2nc3cc(C)ccc3cc2CN(C(=O)c2cc(C)nn2C)C2CC2)cc1OC	/	/	/	-4%	/
Cn1c2c(c(=O)[nH]c1=O)C(c1ccc(O)cc1)C1=C(N2)c2ccccc2C1=O (stereo unspecified)	?	0%	18µM*	?	-99*
Cc1ccc(-c2cc(C(=O)OCC(=O)N(C)C3CCS(=O)(=O)C3)c3ccccc3n2)c(C)c1 (stereo unspecified)	21%	4%	196%	-23%	24
Cc1ccc(/C=C/C(=O)Nc2ccc(Oc3ccccc3)cc2)o1	11µM*	-9%	-56%	-4%	-30
Cc1cc(C)n(CC(C)O)c(=O)c1C#N (stereo unspecified)	16%	0%	0.32µM*	/	97
SMILES	HCV inh	AmpC detergent	AmpC no deterg	FMDV antiviral	HCMV antiviral
COc1cccc(NC(=O)CCNC(=O)Cn2cnc3ccccc3c2=O)c1	/	2%	/	-12%	12
COC(=O)c1ccccc1NC(=O)c1nc(S(=O)(=O)Cc2cccc(C)c2)ncc1Cl	/	19%	/	?	-60*
COCC(=O)Nc1cc(C(=O)N2CCC(c3ccccc3)CC2)cc2nc(-c3ccccc3)n(C)c12	/	/	/	22%	/
COc1ccc(OC)c(NC(=O)C2CCN(c3ncccn3)CC2)c1	-21%	-9%	9%	-3%	9
O=C(Cn1ccc2cc(S(=O)(=O)N3CCCCC3)ccc21)NCc1ccccc1F	-23%	-3%	20µM*	4%	10
O=C(NCC1Cc2cccc(-c3ncccn3)c2O1)c1cccc(-c2ccccc2F)c1 (stereo unspecified)	/	/	/	18%	/
COc1ccccc1NC(=S)NC(=O)c1ccc(-c2ccc(Cl)cc2)o1	?	?	-28%	/	-63*
O=C(CCl)NCCNC(=O)c1cc(OCC(F)(F)F)ccc1OCC(F)(F)F	22µM*	-3%	0%	-13%	-78*
CCCN(CCC)C(=O)CN1C(=O)CSc2ccc(S(=O)(=O)N3CCC(C)CC3)cc21	/	-1%	/	-2%	-38
CCOc1ccc(C(=O)Nc2ccc3c(c2)N(C(C)=O)CCC3)cc1OCC	/	12%	/	-61%	2
CC(=O)Nc1ccc(Nc2nc(-c3sc(C)nc3C)cs2)cc1	?	-5%	-20%	32µM*	-29
Cc1ccc(N2CC(C(=O)Nc3ccc(S(=O)(=O)NCC4CCCO4)cc3)CC2=O)cc1C (stereo unspecified)	-11%	?	26%	9%	3
CN(c1ccc(OCC(=O)OCC(=O)Nc2ccc(F)cc2)cc1)S(=O)(=O)c1ccc(Cl)cc1	45%	-6%	-19%	2%	15
O=C(Nc1nccs1)c1ccc(-c2ccc(F)c(Cl)c2)o1	22µM*	0%	25µM*	12%	18
O=C(c1ccccc1)N1CCN(c2cc(Cl)nc3cc(-c4cccc(Cl)c4)nn23)CC1	/	/	/	?	-10
CCCc1cc(NCc2ccccn2)n2c(nc3ccccc32)c1C#N	13µM*	4%	-25%	-28%	19
COc1ccccc1-n1c(-c2ccccc2)c[nH]c1=S	-9%	6%	-17%	-12%	-14
C#CCOCCOCCOCCNc1nc(N2CCN(C(=O)CCCCCCCCCCNC(=O)[C@@H](CCSC)n3cc(CCO)nn3)CC2)nc(N2CCN(C(=O)CCCCCCCCCCNC(=O)[C@@H]([C@H](C)O)n3cc(C)nn3)CC2)n1	-13%	-3%	229%	-24%	-72*
COc1ccc(C=NN(C)C(=O)Nc2cccc(Cl)c2)cc1OC	/	/	/	/	-9
Cn1c(C2CCC2)nc2cc(C(=O)N3CCOc4ccccc4C3)cc(NC(=O)C3CCCO3)c21 (stereo unspecified)	/	/	/	-7%	/
CN(C)CCCN(Cc1cc2cc3c(cc2[nH]c1=O)OCO3)C(=S)Nc1cccc(Cl)c1	10µM*	-5%	142%	-28%	?
CCOc1cc(/C=C/C(=O)c2ccc(O)cc2)ccc1OCC(=O)N(C)C	?	-5%	-18%	?	?
Cn1c(=O)[nH]c(=O)c2c1nc(Br)n2CCOc1ccccc1	-21%	-2%	-21%	18µM*	34
